Rows were chosen to be rich in hits. Some 31% of all compounds tested hit in one or more screens of this group.
CYP2C19 act = cytochrome P450 2C19 (human) activation. P33261. recombinant CYP2C19, luciferin-H EGE luminescence; stronger effect = higher value; 0 = fully inhibited enzyme, 1 = untreated enzyme. activation factor at 5 µM. 96,000 tested, under 10 active. AID 1025;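 active = activation factor of at least 2 at 5 µM in the primary screen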;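 note: 0 = wells with 2.5 mM tranylcypromine and 1 = vehicle-only wells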
CYP2C19 inhib = human CYP2C19 inhibition; P33261; CYP2C19 Supersomes, luciferin-H EGE luminescence, 30 min; inhibition, % at 5 µM; 21% of 96,000 active;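 active = CYP2C19 inhibition above a set limit at 5 µM in the primary screen, cut at about 50% in these data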;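 note: plate controls were negative control wells for no effect and 2.5 mM tranylcypromine positive control for full effect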
PLAP act = activators of human placental alkaline phosphatase. 1.2% of 96,000 active. activation fold at 20 µM. purified PLAP enzyme, luminescent substrate read-out; stronger effect = higher value; in the data active = activation fold above about 2
Target sequence (P05187 whole entry, looked up): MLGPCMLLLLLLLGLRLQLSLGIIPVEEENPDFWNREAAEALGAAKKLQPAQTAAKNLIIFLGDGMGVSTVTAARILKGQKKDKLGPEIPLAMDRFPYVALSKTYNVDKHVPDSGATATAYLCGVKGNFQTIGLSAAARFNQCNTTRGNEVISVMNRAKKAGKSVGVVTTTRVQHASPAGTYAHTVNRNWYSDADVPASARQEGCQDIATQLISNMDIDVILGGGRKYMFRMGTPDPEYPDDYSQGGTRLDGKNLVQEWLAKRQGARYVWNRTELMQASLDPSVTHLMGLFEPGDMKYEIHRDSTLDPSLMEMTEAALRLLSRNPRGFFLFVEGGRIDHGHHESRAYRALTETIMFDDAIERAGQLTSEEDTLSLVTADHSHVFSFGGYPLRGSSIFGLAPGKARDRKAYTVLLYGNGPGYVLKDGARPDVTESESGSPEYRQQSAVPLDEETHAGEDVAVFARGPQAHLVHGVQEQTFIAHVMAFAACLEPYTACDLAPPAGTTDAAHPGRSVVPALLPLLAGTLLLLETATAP
CYP2C9 inh = human CYP2C9 inhibition. P11712. CYP2C9 Supersomes, luciferin-H conversion, luminescence. inhibition, % at 5 µM. 20% of 96,000 active. AID 777;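 active = blocking of liver enzyme CYP2C9 beyond about 50% at 5 µM, limit read from the data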
CYP2C9 activ = CYP2C9 (human) activation; AID 1024; recombinant CYP2C9, luciferin-H conversion, luminescence; stronger effect = higher value; factor 1 = untreated enzyme, 0 = blocked; activation factor at 5 µM; P11712; 1.4% of 96,000 active;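 active = activation factor of 2 or more for CYP2C9 at a 5 µM dose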;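 note: 0 = sulfaphenazole-blocked wells and 1 = vehicle-only wells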
The depositor's hits bear a star.

How did COc1ccc(C)cc1NC(=O)CN(C)S(=O)(=O)c1cccs1 do in these assays?
CYP2C19 act: 0.1; CYP2C19 inhib: 89*; PLAP act: 1.1; CYP2C9 inh: -134; CYP2C9 activ: 2.3*

Results for COc1ccc(NS(=O)(=O)c2ccc(Oc3ncccn3)cc2)cc1 ?
CYP2C19 act: 0.2; CYP2C19 inhib: 81*; PLAP act: 0.9; CYP2C9 inh: 69*; CYP2C9 activ: 0.3

Results for CC1CCN(c2nc(-c3ccccc3)cc(C(F)(F)F)n2)CC1 ?
CYP2C19 act: 1; CYP2C19 inhib: 1; PLAP act: 1.1; CYP2C9 inh: 0; CYP2C9 activ: 1

Results for Cc1ccc(NC(=O)CS(=O)CC(=O)NCCCN(C)c2ccccc2)cc1 (stereo not drawn) ?
CYP2C19 act: 0.4; CYP2C19 inhib: 60*; PLAP act: 0.8; CYP2C9 inh: 84*; CYP2C9 activ: 0.2

What do the screens show for `COc1ccc2cc(S(=O)(=O)N3CCOCC3)ccc2c1`?
CYP2C19 act: 0.2; CYP2C19 inhib: 79*; PLAP act: 1.1; CYP2C9 inh: 14; CYP2C9 activ: 0.9

Results for O=C(COC(=O)C1(c2ccc(F)cc2)CCCC1)N1CCN(C(=O)c2ccco2)CC1 ?
CYP2C19 act: 0.3; CYP2C19 inhib: 73*; PLAP act: 1.6; CYP2C9 inh: 82*; CYP2C9 activ: 0.2

Results for CCOc1ccccc1Nc1nnc(Cc2ccccc2Cl)c(=O)[nH]1 ?
CYP2C19 act: 0.7; CYP2C19 inhib: 28; PLAP act: 1.2; CYP2C9 inh: 40; CYP2C9 activ: 0.6

How did Cc1ccc(C(=O)OCc2cc3ccccc3[nH]c2=O)cc1 do in these assays?
CYP2C19 act: 0.9; CYP2C19 inhib: 14; PLAP act: 0.8; CYP2C9 inh: 19; CYP2C9 activ: 0.8

Results for CCOC(=O)Cn1c(=O)oc2cc(S(=O)(=O)Nc3cc(Cl)ccc3OC)ccc21 ?
CYP2C19 act: 0.6; CYP2C19 inhib: 36; PLAP act: 1; CYP2C9 inh: 61*; CYP2C9 activ: 0.4

How did O=c1[nH]c2cc3c(cc2cc1CN(CCO)S(=O)(=O)c1ccccc1Cl)OCCO3 do in these assays?
CYP2C19 act: 0.7; CYP2C19 inhib: 30; PLAP act: 1; CYP2C9 inh: 77*; CYP2C9 activ: 0.2

How did O=C(CSc1nc(-c2ccncc2)nn1CC(=O)N1CCCCC1)NC1CCCC1 do in these assays?
CYP2C19 act: 0.4; CYP2C19 inhib: 64*; PLAP act: 1; CYP2C9 inh: 79*; CYP2C9 activ: 0.2

Results for CC(C)(Oc1ccc(Cl)cc1)C(=O)OCC(=O)Nc1ncc(Cl)cc1Cl ?
CYP2C19 act: 0.1; CYP2C19 inhib: 91*; PLAP act: 0.9; CYP2C9 inh: 48; CYP2C9 activ: 0.5

How did O=C(Cn1ncn2c(cc3ccccc32)c1=O)NCc1ccco1 do in these assays?
CYP2C19 act: 0.4; CYP2C19 inhib: 62*; PLAP act: 1.2; CYP2C9 inh: 16; CYP2C9 activ: 0.8

What do the screens show for `Cc1nc(CCN2C(=O)c3ccccc3C2=O)cs1`?
CYP2C19 act: 0.3; CYP2C19 inhib: 70*; PLAP act: 1; CYP2C9 inh: 19; CYP2C9 activ: 0.8

How did CCc1ccc(CNCCNCC(C)O)cc1 (stereo not drawn) do in these assays?
CYP2C19 act: 1; CYP2C19 inhib: 0; PLAP act: 0.9; CYP2C9 inh: 2; CYP2C9 activ: 1

What do the screens show for `COc1cccc(C(=O)NCCC2=CCCCC2)c1`?
CYP2C19 act: 0.1; CYP2C19 inhib: 93*; PLAP act: 0.9; CYP2C9 inh: 43; CYP2C9 activ: 0.6

What do the screens show for `Brc1cc2c(cc1/C=N/Nc1nc(N3CCCC3)nc(N3CCOCC3)n1)OCO2`?
CYP2C19 act: 0.8; CYP2C19 inhib: 23; PLAP act: 1.3; CYP2C9 inh: 31; CYP2C9 activ: 0.7

Results for O=C(NCCN1CCCCCC1)C1CCC(CNS(=O)(=O)c2cccc3cccnc23)CC1 (stereo not drawn) ?
CYP2C19 act: 0.6; CYP2C19 inhib: 45; PLAP act: 1.4; CYP2C9 inh: 2; CYP2C9 activ: 1

Results for CCOC(=O)c1c(NC(=O)CSc2nnc(-c3ccco3)o2)sc(C(C)=O)c1C ?
CYP2C19 act: 0.9; CYP2C19 inhib: 14; PLAP act: 0.9; CYP2C9 inh: 70*; CYP2C9 activ: 0.3

What do the screens show for `CCOc1ccc(CC2CC(=O)NC2=O)cc1` (stereo not drawn)?
CYP2C19 act: 0.9; CYP2C19 inhib: 11; PLAP act: 0.9; CYP2C9 inh: -4; CYP2C9 activ: 1
